Compounds without any hit were thinned out: in the full panel of roughly 83,000, 20% have a hit.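 Treatment: one concentration, 48 hours, 96-well format. Scoring: percent growth, with anything below 10 considered active.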 Activity calls are given as the source filed them.
Assays:
Test in all cases: NCI-60 one-dose screen, 48 h (100 = growth as untreated, 0 = no growth, -100 = all killed)
Settings in all cases: 10 µM unless noted
NCI-H23 lung = test system: NCI-H23 lung
NCI-H226 lung = test system: NCI-H226 lung
NCI-H322M lung = test system: NCI-H322M lung
HOP-62 NSCLC = test system: HOP-62 NSCLC
NCI-H460 lung = test system: NCI-H460 lung
HOP-92 NSCLC = test system: HOP-92 NSCLC
NCI-H522 lung = test system: NCI-H522 lung
A549/ATCC NSCLC = test system: A549/ATCC NSCLC
786-0 renal = test system: 786-0 renal
COLO 205 colon = test system: COLO 205 colon

Measured: growth

COc1cc(C2CC(=O)Nc3c2c(C)nn3-c2nc3ccccc3[nH]2)c(OC)c(OC)c1OC (stereo not given)
inactive: NCI-H23 lung 82.6% | NCI-H226 lung 89.7% | NCI-H322M lung 95.2% | HOP-62 NSCLC 44.3% | NCI-H460 lung 39% | HOP-92 NSCLC 75.7% | NCI-H522 lung 33.3% | A549/ATCC NSCLC 43.2% | 786-0 renal 27.6% | COLO 205 colon 41.2%

O=C(CCCCCCSc1nc(-c2ccccc2)cc(-c2ccc(Cl)cc2)n1)NO
inactive: NCI-H322M lung 21.3% | COLO 205 colon 20.9%
active: NCI-H23 lung -17.7% | NCI-H226 lung 2.23% | HOP-62 NSCLC -9.16% | NCI-H460 lung 7.04% | HOP-92 NSCLC -7.58% | NCI-H522 lung -15.8% | A549/ATCC NSCLC -23% | 786-0 renal 1.46%

c1ccc2cc3nc4cc5ccccc5cc4nc3cc2c1
inactive: NCI-H23 lung 88.8% | NCI-H226 lung 97.3% | NCI-H322M lung 109% | HOP-62 NSCLC 83.5% | NCI-H460 lung 99.8% | HOP-92 NSCLC 94.3% | NCI-H522 lung 99% | A549/ATCC NSCLC 88.4% | 786-0 renal 108% | COLO 205 colon 77.7%

Cc1ccc(C2SCC(=O)N2Cc2ccccc2)cc1 (stereo not given)
inactive: NCI-H23 lung 100% | NCI-H226 lung 96% | NCI-H322M lung 95.6% | HOP-62 NSCLC 104% | NCI-H460 lung 115% | HOP-92 NSCLC 81.7% | NCI-H522 lung 83.6% | A549/ATCC NSCLC 102% | 786-0 renal 89.2% | COLO 205 colon 109%

O=C1OC(c2nc3ccccc3s2)=C/C1=C\c1ccc(O)cc1
inactive: NCI-H23 lung 98.9% | NCI-H226 lung 99.5% | NCI-H322M lung 110% | HOP-62 NSCLC 91.8% | NCI-H460 lung 101% | HOP-92 NSCLC 87.9% | NCI-H522 lung 91.4% | A549/ATCC NSCLC 109% | 786-0 renal 107% | COLO 205 colon 102%

NC(=O)c1ccc[n+](Cc2ccc(Cl)cc2Cl)c1
inactive: NCI-H23 lung 102% | NCI-H226 lung 99.3% | NCI-H322M lung 104% | HOP-62 NSCLC 88.3% | NCI-H460 lung 102% | HOP-92 NSCLC 96% | NCI-H522 lung 79.4% | A549/ATCC NSCLC 70.1% | 786-0 renal 94.7% | COLO 205 colon 111%

COc1ccc(C(=O)/C=C/c2c(C(F)(F)F)nc3sccn23)cc1OC
active: NCI-H460 lung -46.6%
inactive: NCI-H23 lung 22.7% | NCI-H226 lung 53.5% | NCI-H322M lung 34.6% | HOP-62 NSCLC 25% | HOP-92 NSCLC 78.2% | NCI-H522 lung 93.1% | A549/ATCC NSCLC 73.8% | 786-0 renal 32% | COLO 205 colon 27.3%

Fc1cnc(NC2CC2)nc1-c1cnc2ccc(N3CCOCC3)cn12
active: NCI-H23 lung -7.34% | NCI-H226 lung 0.213% | NCI-H322M lung 4.31% | HOP-62 NSCLC 9.8% | NCI-H460 lung 4.3% | HOP-92 NSCLC 1.51% | NCI-H522 lung -18.5% | A549/ATCC NSCLC 3.21% | COLO 205 colon -22.1%
inactive: 786-0 renal 11.2%

COc1ccc(-c2nc(SCCC(C)C)nc(N/N=C\c3cccc(Cl)c3)c2C#N)cc1
inactive: NCI-H23 lung 82.6% | NCI-H226 lung 90% | NCI-H322M lung 55.8% | HOP-62 NSCLC 49.7% | NCI-H460 lung 15.2% | HOP-92 NSCLC 62.5% | NCI-H522 lung 71.3% | A549/ATCC NSCLC 59.7% | 786-0 renal 43.2% | COLO 205 colon 81.9%

CCOc1ccccc1-n1c(CN2CCN(C(=O)COc3ccc(CNCCCCCCN4C5CCCC4CC(OC(=O)Nc4cc(C)ccc4OC)C5)cc3)CC2)nc2ccccc2c1=O (stereo not given)
active: NCI-H23 lung -82.6% | NCI-H226 lung -73.5% | NCI-H322M lung -98.1% | HOP-62 NSCLC -92% | NCI-H460 lung -90.9% | HOP-92 NSCLC -90.2% | NCI-H522 lung -86.7% | A549/ATCC NSCLC -88.2% | 786-0 renal -89.6% | COLO 205 colon -85.1%

O=S(=O)(O)c1ccc(N/N=C/c2ccccc2Cl)cc1
inactive: NCI-H23 lung 108% | NCI-H226 lung 111% | NCI-H322M lung 108% | HOP-62 NSCLC 123% | NCI-H460 lung 109% | HOP-92 NSCLC 116% | NCI-H522 lung 96.9% | A549/ATCC NSCLC 99.5% | 786-0 renal 95.6% | COLO 205 colon 112%

N#C/C(=C\c1ccc2c(c1)OCO2)n1nnc2cc(F)c(F)cc21
inactive: NCI-H23 lung 67.5% | NCI-H226 lung 69.5% | NCI-H322M lung 86.2% | HOP-62 NSCLC 69.4% | NCI-H460 lung 77.5% | HOP-92 NSCLC 46.5% | NCI-H522 lung 18.3% | A549/ATCC NSCLC 79% | 786-0 renal 89.2% | COLO 205 colon 87.4%

CC(CCc1ccc(Cl)c(Cl)c1)NCc1ccc(C(C)(C)C)cc1 (stereo not given)
active: COLO 205 colon -38.2%
inactive: NCI-H23 lung 91.9% | NCI-H226 lung 83.9% | NCI-H322M lung 97.8% | HOP-62 NSCLC 85.9% | NCI-H460 lung 90.6% | HOP-92 NSCLC 59.5% | NCI-H522 lung 82.7% | A549/ATCC NSCLC 60.8% | 786-0 renal 70.8%

Cc1ccc(Cl)c(NS(=O)(=O)c2ccc(-c3cnc(C4CC4)o3)cc2)c1
inactive: NCI-H23 lung 36.2% | NCI-H226 lung 33.8% | NCI-H322M lung 44.4% | HOP-62 NSCLC 42.7% | NCI-H460 lung 14.3% | HOP-92 NSCLC 73.9% | A549/ATCC NSCLC 26.5% | 786-0 renal 27.8%
active: NCI-H522 lung 3.84% | COLO 205 colon -0.408%

O=C(Nc1ccc(-n2cc(-c3ccncc3)c(-c3ccc(Cl)c(O)c3)n2)cc1)N1CCOCC1
inactive: NCI-H23 lung 111% | NCI-H226 lung 103% | NCI-H322M lung 106% | HOP-62 NSCLC 95.7% | NCI-H460 lung 103% | HOP-92 NSCLC 90.6% | NCI-H522 lung 94% | A549/ATCC NSCLC 111% | 786-0 renal 101% | COLO 205 colon 97.4%

NC(=O)c1ccc[n+]([C@@H]2O[C@H](COP(=O)([O-])OP(=O)(O)OC[C@H]3O[C@@H](n4cnc5c(N)ncnc54)[C@H](O)[C@@H]3O)[C@@H](O)[C@H]2O)c1
inactive: NCI-H23 lung 103% | NCI-H226 lung 117% | NCI-H322M lung 113% | HOP-62 NSCLC 108% | NCI-H460 lung 104% | HOP-92 NSCLC 111% | NCI-H522 lung 105% | A549/ATCC NSCLC 105% | 786-0 renal 103% | COLO 205 colon 113%

CN(Cc1cnc2nc(N)nc(N)c2n1)c1ccc(C(=O)N[C@@H](CCc2nn[nH]n2)c2nn[nH]n2)cc1
inactive: NCI-H23 lung 40.8% | NCI-H226 lung 85.4% | NCI-H322M lung 66% | HOP-62 NSCLC 32.7% | NCI-H460 lung 19.4% | HOP-92 NSCLC 93.2% | NCI-H522 lung 40.9% | A549/ATCC NSCLC 22.9% | 786-0 renal 26.8% | COLO 205 colon 49.3%

Cc1cc(NCCCCNc2ccnc3cc(Cl)ccc23)nc(Nc2ccc(C(=O)N3CCCC3)cc2)n1
active: COLO 205 colon -42.8%
inactive: NCI-H23 lung 81.4% | NCI-H226 lung 108% | NCI-H322M lung 67.6% | HOP-62 NSCLC 92.5% | NCI-H460 lung 18.1% | HOP-92 NSCLC 72.6% | NCI-H522 lung 26.5% | A549/ATCC NSCLC 24% | 786-0 renal 68.4%

COc1cccc(Nc2nccc(Nc3ccc4[nH]ncc4c3)n2)c1
active: NCI-H23 lung -29.1% | NCI-H226 lung -17.3% | NCI-H322M lung 7.17% | HOP-62 NSCLC -11.4% | NCI-H460 lung -68.1% | HOP-92 NSCLC -11.2% | NCI-H522 lung -68.4% | A549/ATCC NSCLC -68.3% | 786-0 renal -12.5% | COLO 205 colon -88.4%

Nc1cc2c3c(cccc3c1)C(=O)N(CCN1CCCC1)C2=O
inactive: NCI-H23 lung 39.5% | NCI-H322M lung 54.5% | HOP-62 NSCLC 44.4% | HOP-92 NSCLC 27.5% | NCI-H522 lung 29.3% | A549/ATCC NSCLC 14.8% | 786-0 renal 46.4% | COLO 205 colon 14%
active: NCI-H226 lung -7.42% | NCI-H460 lung 2.15%

COc1ccc2c(c1)O/C(=C\c1cccc(OCC(=O)Nc3nc(C)c(C)s3)c1)C2=O
inactive: NCI-H23 lung 19.4% | NCI-H226 lung 92.2% | NCI-H322M lung 103% | HOP-62 NSCLC 101% | NCI-H460 lung 88.8% | A549/ATCC NSCLC 12.4% | 786-0 renal 17.7% | COLO 205 colon 91.6%
active: HOP-92 NSCLC -75.4% | NCI-H522 lung -73.8%

Cn1c(-c2c(N)n(Cc3cccnc3)c3nc(C#N)c(C#N)nc23)nc2ccccc21
inactive: NCI-H23 lung 92.2% | NCI-H226 lung 98.4% | NCI-H322M lung 77% | HOP-62 NSCLC 95.3% | NCI-H460 lung 106% | NCI-H522 lung 76.4% | A549/ATCC NSCLC 94.6% | 786-0 renal 91% | COLO 205 colon 117%
active: HOP-92 NSCLC 2.81%

CCC(CO)Nc1nc2ccc(Cl)cc2c2ccccc12 (stereo not given)
inactive: NCI-H23 lung 73.9% | NCI-H226 lung 65.3% | NCI-H322M lung 47.2% | HOP-62 NSCLC 60.3% | NCI-H460 lung 25.1% | HOP-92 NSCLC 48.9% | NCI-H522 lung 58.6% | A549/ATCC NSCLC 55.3% | 786-0 renal 41.6% | COLO 205 colon 86.4%

CC/C=C\C[C@H](O)C/C=C1/C(=O)C=C[C@@H]1C/C=C\CCCCO
inactive: NCI-H23 lung 60.9% | NCI-H322M lung 50.8% | HOP-92 NSCLC 48.8%
active: NCI-H226 lung -23.9% | HOP-62 NSCLC 6.06% | NCI-H460 lung 0.172% | NCI-H522 lung -40.2% | A549/ATCC NSCLC 5.55% | 786-0 renal -49.6% | COLO 205 colon -34.3%

CCN(CC)CCCC(C)Nc1c2ccc(Cl)cc2nc2ccc(O)cc12 (stereo not given)
active: COLO 205 colon -16.4%
inactive: NCI-H23 lung 46.2% | NCI-H226 lung 39.4% | NCI-H322M lung 38% | HOP-62 NSCLC 42.1% | NCI-H460 lung 14.7% | HOP-92 NSCLC 50.3% | NCI-H522 lung 37% | A549/ATCC NSCLC 24.4% | 786-0 renal 22.3%
